# Legend:
# Test in all cases: DAPPL (digital affinity profiling via proximity ligation, sequencing); 10 mM Tris-HCl pH 7.5, 50 mM NaCl, 1 mM DTT, 4% glycerol, room temperature, 30 min; GST-TFs on glutathione beads, 16-mer random dsDNA library, 0.1% formaldehyde crosslink after washing; high values mean tight binding
# Details in all cases: protein: recombinant; tags: N-terminal GST; dsDNA, one strand shown
# ELK1 = target: T1, ELK1 (Homo sapiens, UniProt P19419 1-428)
# T1 sequence: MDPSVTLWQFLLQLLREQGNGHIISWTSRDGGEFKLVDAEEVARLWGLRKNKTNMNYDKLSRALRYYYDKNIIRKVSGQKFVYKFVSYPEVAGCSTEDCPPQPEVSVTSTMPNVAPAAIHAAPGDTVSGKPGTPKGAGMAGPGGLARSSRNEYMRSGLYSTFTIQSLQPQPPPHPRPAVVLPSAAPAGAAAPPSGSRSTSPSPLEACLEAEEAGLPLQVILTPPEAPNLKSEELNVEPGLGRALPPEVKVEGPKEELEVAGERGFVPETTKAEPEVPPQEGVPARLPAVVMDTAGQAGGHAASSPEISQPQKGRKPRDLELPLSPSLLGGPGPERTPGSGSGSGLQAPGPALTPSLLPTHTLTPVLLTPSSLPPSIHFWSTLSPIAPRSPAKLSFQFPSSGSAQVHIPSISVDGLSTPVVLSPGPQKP
# How it was run: (§1)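 Binding signal is each hexamer's read frequency for a factor divided by its frequency in the tag-only sample. The factors were GST-fused human transcription factors from yeast, captured on glutathione beads, DNA-barcoded and pooled with that sample. Pools were incubated with 200 nmole of a random double-stranded 16-mer DNA library in Tris/NaCl/DTT/glycerol buffer at room temperature for 30 min, then washed, crosslinked with 0.1% formaldehyde, proximity-ligated with BsaI/T4 ligase (1 h, 37 °C), PCR-amplified and sequenced on an Illumina NextSeq500.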
# GABPA = target: T2, GABPA (Homo sapiens, UniProt Q06546 1-454)
# T2 sequence: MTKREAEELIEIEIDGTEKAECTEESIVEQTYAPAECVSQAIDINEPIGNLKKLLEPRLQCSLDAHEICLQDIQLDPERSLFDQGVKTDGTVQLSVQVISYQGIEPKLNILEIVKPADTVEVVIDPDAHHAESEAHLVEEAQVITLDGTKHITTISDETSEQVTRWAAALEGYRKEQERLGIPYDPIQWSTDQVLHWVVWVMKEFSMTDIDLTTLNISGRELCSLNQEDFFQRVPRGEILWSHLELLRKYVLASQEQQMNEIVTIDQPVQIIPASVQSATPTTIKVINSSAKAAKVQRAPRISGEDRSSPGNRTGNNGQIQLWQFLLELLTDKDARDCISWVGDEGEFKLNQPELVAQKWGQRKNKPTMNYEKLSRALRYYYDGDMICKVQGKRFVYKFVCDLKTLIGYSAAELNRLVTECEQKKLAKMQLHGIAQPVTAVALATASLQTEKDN
# How it was run: as §1
# ERG = target: T3, ERG (Homo sapiens, UniProt P11308 1-479)
# T3 sequence: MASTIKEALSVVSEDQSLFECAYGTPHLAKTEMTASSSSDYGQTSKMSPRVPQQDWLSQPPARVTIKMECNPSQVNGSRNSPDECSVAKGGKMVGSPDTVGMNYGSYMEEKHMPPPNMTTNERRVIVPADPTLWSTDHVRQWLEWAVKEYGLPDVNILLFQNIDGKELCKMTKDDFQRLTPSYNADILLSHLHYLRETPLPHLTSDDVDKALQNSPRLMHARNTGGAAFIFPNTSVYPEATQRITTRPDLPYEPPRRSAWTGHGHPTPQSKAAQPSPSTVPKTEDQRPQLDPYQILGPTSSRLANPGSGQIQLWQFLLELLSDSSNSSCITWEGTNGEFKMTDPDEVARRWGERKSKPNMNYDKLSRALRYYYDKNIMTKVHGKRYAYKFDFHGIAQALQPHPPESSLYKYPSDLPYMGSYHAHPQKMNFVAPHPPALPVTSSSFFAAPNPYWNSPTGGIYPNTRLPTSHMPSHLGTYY
# How it was run: as §1
# ELF1 = ELF1 (Homo sapiens, UniProt P32519 1-619)
# How it was run: as §1
# EHF = target: T4, EHF (Homo sapiens, UniProt Q9NZC4 1-300)
# T4 sequence: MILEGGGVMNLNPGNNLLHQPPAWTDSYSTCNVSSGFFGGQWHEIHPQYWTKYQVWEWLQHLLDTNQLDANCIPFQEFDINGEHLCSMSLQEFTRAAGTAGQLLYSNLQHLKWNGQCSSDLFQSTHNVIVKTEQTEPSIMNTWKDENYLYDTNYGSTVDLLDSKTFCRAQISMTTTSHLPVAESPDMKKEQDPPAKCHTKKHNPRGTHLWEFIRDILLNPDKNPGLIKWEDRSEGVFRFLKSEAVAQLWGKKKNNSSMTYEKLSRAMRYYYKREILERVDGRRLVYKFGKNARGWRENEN
# How it was run: as §1
# SPIB = SPIB (Homo sapiens, UniProt Q01892 1-262)
# How it was run: as §1
# FEV = target: T5, FEV (Homo sapiens, UniProt Q99581 1-238)
# T5 sequence: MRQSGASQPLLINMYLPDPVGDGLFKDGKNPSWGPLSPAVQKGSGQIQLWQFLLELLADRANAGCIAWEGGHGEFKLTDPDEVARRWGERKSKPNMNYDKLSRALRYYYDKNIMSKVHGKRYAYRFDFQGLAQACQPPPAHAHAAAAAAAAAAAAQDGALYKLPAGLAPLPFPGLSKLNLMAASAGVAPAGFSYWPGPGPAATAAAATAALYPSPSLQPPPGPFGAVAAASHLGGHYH
# How it was run: as §1
# ETV5 = ETV5 (Homo sapiens, UniProt P41161 1-510)
# How it was run: as §1
# ELF4 = ELF4 (Homo sapiens, UniProt Q99607 1-663)
# How it was run: as §1
# ELK4 = target: T6, ELK4 (Homo sapiens, UniProt P28324-2 1-405)
# T6 sequence: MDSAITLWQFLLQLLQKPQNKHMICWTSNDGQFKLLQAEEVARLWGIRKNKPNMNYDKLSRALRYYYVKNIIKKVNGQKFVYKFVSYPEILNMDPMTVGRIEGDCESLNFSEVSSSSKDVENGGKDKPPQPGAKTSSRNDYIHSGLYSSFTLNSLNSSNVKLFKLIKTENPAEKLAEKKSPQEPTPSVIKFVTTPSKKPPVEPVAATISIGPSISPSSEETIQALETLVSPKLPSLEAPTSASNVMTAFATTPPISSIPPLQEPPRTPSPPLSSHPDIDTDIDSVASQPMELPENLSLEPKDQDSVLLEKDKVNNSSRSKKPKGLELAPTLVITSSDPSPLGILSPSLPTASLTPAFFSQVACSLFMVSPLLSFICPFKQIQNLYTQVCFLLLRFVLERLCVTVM
# How it was run: as §1
# ELF3 = target: T7, ELF3 (Homo sapiens, UniProt P78545 1-371)
# T7 sequence: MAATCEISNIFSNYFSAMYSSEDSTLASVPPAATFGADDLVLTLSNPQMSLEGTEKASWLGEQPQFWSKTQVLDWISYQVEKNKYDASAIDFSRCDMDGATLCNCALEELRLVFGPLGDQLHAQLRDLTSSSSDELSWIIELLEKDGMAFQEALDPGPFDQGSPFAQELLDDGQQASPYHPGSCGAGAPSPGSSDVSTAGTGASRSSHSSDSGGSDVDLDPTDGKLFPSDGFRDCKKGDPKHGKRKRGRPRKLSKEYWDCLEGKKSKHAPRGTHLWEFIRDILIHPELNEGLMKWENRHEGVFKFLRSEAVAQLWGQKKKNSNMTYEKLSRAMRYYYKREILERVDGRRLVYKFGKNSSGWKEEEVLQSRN
# How it was run: as §1
# ETV1 = ETV1 (Homo sapiens, UniProt P50549 1-477)
# How it was run: as §1
# ETV3L = target: T8, ETV3L (Homo sapiens, UniProt Q6ZN32 1-361)
# T8 sequence: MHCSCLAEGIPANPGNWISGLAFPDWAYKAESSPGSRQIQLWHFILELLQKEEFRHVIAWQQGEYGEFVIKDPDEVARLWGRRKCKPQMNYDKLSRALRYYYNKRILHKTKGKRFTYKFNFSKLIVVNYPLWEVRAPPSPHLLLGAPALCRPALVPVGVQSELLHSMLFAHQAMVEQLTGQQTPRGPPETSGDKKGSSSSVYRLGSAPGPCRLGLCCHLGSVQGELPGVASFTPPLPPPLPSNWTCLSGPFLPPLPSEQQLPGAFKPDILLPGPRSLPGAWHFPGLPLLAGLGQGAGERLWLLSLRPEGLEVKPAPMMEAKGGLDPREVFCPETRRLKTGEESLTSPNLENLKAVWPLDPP
# How it was run: as §1
# ETS2 = target: T9, ETS2 (Homo sapiens, UniProt P15036 1-469)
# T9 sequence: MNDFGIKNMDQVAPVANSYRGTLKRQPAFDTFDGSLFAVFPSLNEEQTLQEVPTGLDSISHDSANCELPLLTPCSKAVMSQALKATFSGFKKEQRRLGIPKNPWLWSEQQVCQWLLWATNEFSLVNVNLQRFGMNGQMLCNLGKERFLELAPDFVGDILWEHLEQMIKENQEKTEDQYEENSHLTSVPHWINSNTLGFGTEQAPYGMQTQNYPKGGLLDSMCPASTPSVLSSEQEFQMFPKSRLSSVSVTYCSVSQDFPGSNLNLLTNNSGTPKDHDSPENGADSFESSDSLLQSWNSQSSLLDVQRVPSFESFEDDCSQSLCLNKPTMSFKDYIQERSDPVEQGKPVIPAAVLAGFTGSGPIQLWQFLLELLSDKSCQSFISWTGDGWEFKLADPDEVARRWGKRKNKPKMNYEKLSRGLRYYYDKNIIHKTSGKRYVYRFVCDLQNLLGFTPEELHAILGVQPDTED
# How it was run: as §1
# SPDEF = target: T10, SPDEF (Homo sapiens, UniProt O95238 1-335)
# T10 sequence: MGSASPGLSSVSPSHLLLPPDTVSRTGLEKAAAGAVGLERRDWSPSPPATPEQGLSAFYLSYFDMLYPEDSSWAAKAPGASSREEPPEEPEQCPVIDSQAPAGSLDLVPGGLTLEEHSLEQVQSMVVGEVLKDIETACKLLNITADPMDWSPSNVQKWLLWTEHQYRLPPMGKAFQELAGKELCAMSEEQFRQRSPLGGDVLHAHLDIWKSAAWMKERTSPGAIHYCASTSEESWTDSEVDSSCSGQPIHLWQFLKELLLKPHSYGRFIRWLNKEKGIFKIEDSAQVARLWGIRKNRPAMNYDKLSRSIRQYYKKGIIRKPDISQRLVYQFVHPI
# How it was run: as §1
# ETV7 = target: T11, ETV7 (Homo sapiens, UniProt Q9Y603 1-341)
# T11 sequence: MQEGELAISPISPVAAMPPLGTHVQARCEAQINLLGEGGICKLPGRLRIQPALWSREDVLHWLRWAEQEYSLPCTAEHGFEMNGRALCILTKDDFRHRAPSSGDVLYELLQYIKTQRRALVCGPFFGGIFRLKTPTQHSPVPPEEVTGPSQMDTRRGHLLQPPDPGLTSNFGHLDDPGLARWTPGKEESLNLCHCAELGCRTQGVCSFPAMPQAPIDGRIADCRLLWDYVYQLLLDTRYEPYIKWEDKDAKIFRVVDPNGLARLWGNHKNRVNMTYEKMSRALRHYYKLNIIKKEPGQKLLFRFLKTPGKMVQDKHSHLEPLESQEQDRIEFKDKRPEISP
# How it was run: as §1
# ETV3 = target: T12, ETV3 (Homo sapiens, UniProt P41162-2 1-143)
# T12 sequence: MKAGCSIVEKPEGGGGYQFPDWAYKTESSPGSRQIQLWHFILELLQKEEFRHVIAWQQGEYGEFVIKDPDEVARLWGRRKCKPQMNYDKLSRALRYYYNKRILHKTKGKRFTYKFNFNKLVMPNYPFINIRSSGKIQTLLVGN
# How it was run: as §1
# ETV6 = ETV6 (Homo sapiens, UniProt P41212 1-452)
# How it was run: as §1
# ETV1, sequence (P50549 whole entry): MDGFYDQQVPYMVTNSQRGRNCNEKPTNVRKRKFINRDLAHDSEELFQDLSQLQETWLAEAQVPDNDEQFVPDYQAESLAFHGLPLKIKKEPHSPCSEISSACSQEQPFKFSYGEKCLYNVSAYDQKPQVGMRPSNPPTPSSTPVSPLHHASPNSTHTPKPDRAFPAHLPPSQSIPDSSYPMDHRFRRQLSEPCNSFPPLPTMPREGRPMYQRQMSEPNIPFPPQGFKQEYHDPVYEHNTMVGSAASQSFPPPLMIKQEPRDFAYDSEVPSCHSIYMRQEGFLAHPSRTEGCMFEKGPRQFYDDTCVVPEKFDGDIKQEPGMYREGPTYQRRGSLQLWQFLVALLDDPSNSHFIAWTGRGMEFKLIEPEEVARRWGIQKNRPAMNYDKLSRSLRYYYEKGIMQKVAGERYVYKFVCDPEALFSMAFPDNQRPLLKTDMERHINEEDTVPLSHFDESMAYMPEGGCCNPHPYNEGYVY
# ETV5, sequence (P41161 whole entry): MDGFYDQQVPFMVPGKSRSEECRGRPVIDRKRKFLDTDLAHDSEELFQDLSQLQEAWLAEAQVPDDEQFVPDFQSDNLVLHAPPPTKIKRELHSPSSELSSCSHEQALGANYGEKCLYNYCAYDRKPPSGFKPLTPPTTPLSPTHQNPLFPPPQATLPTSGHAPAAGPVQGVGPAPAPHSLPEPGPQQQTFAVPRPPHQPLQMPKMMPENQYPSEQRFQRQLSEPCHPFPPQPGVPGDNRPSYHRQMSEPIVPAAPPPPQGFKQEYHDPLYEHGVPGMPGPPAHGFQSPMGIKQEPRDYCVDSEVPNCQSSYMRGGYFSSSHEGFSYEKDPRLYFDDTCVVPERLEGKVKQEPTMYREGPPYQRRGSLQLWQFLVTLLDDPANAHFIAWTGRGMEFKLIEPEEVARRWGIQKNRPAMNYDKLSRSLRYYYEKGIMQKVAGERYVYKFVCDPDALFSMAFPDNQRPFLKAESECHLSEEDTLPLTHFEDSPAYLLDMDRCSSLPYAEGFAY
# ELF1, sequence (P32519 whole entry): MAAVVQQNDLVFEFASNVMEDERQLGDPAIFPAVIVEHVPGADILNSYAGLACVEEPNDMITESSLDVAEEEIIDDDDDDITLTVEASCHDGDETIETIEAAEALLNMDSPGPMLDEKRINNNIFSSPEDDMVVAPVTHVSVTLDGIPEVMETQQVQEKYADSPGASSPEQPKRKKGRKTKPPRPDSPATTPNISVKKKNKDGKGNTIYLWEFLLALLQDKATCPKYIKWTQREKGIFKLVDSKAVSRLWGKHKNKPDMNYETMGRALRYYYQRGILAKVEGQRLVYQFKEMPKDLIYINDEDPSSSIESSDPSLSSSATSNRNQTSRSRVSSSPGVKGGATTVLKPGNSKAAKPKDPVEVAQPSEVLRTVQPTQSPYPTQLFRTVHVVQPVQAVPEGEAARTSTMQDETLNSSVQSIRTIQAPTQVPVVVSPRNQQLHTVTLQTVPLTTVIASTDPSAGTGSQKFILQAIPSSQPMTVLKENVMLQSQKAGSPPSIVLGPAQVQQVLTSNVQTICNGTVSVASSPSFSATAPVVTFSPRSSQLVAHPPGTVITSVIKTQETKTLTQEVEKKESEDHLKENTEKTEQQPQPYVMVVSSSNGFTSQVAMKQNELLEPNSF
# SPIB, sequence (Q01892 whole entry): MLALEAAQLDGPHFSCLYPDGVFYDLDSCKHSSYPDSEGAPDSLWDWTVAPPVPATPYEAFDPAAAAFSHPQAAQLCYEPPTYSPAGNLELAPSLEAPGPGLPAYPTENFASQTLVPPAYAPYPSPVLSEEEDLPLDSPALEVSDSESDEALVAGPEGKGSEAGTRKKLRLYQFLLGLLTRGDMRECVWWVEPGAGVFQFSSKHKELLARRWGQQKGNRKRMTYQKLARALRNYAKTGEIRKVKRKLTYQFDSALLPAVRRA
# ELF4, sequence (Q99607 whole entry): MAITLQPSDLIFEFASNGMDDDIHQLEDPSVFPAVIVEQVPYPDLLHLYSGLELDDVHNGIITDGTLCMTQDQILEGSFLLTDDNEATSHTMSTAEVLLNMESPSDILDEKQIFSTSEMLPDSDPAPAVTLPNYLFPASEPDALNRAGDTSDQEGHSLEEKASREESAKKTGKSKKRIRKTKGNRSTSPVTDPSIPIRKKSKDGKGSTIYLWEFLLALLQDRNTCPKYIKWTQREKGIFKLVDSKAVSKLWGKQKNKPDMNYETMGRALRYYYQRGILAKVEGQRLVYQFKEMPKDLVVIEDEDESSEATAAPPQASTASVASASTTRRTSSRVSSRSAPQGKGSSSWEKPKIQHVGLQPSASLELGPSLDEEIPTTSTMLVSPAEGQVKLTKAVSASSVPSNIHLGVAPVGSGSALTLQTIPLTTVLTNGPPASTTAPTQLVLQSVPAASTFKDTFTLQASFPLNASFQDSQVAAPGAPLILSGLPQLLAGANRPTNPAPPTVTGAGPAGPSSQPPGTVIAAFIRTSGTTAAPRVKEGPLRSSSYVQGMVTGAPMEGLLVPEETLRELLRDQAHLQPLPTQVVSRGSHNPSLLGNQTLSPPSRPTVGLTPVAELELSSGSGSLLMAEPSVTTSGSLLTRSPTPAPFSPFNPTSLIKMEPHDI
# ETV6, sequence (P41212 whole entry): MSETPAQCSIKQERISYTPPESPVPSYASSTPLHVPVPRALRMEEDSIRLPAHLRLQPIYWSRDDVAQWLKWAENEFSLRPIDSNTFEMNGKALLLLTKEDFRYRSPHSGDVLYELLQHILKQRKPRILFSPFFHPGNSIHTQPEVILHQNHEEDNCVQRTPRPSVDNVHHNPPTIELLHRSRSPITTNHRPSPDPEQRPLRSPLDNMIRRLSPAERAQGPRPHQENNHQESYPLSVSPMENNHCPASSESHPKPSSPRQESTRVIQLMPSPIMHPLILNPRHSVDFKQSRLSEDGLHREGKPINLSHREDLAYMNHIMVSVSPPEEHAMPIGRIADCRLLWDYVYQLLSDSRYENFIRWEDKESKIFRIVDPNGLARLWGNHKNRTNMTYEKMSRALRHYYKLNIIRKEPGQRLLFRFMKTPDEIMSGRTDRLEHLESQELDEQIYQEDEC
sequence,measurement,setting,value
ACCGGC,binding signal,ELK1,"1.08 fold enrichment (6-mer frequency, TF over GST control)"
same,binding signal,GABPA,"1.12 fold enrichment (6-mer frequency, TF over GST control)"
same,binding signal,ERG,"1.13 fold enrichment (6-mer frequency, TF over GST control)"
same,binding signal,ELF1,"1.19 fold enrichment (6-mer frequency, TF over GST control)"
same,binding signal,EHF,"1.12 fold enrichment (6-mer frequency, TF over GST control)"
same,binding signal,SPIB,"1.3 fold enrichment (6-mer frequency, TF over GST control)"
same,binding signal,FEV,"1.14 fold enrichment (6-mer frequency, TF over GST control)"
same,binding signal,ETV5,"1.1 fold enrichment (6-mer frequency, TF over GST control)"
same,binding signal,ELF4,"1.03 fold enrichment (6-mer frequency, TF over GST control)"
same,binding signal,ELK4,"1.1 fold enrichment (6-mer frequency, TF over GST control)"
same,binding signal,ELF3,"1.21 fold enrichment (6-mer frequency, TF over GST control)"
same,binding signal,ETV1,"1.23 fold enrichment (6-mer frequency, TF over GST control)"
same,binding signal,ETV3L,"1.21 fold enrichment (6-mer frequency, TF over GST control)"
same,binding signal,ETS2,"1.17 fold enrichment (6-mer frequency, TF over GST control)"
same,binding signal,SPDEF,"1.05 fold enrichment (6-mer frequency, TF over GST control)"
same,binding signal,ETV7,"1.06 fold enrichment (6-mer frequency, TF over GST control)"
same,binding signal,ETV3,"1.15 fold enrichment (6-mer frequency, TF over GST control)"
same,binding signal,ETV6,"1.31 fold enrichment (6-mer frequency, TF over GST control)"

# — publication PMC7862700, “An all-to-all approach to the identification of sequence-specific readers for epigenetic DNA modifications on cytosine”
